Compound activity deposited in PubChem by The Scripps Research Institute Molecular Screening Center.
PME-1 primary – PME-1 inhibitors via competitive probe labeling, primary screen, biochemical, fluorescence polarization, FP-Rh probe, HTS. Protein phosphatase methylesterase 1 (Homo sapiens), Q9Y570. recombinant PME-1. inhibition, % at 5.9 µM. actives 0.53% (n = 320,000);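 active = inhibition above the campaign mean of all compounds plus 3 SD, cut at about 26% in these data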;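 note: competitive labeling of PME-1 active site by serine hydrolase directed probe; inhibitors block probe labeling so polarization falls and inhibition rises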
Fam108B counter – mouse Fam108B serine hydrolase inhibitors, primary screen, counter-screen for RBBP9 inhibitor project, biochemical, fluorescence polarization | recombinant Fam108B, FP-Rh probe fluorescence polarization | inhibition, % at 9.51 µM | actives 0.33% (n = 300,000) | AID 1947, 2009;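 active = inhibition above the screen mean inhibition plus 3 SD, computed separately per campaign, cut at about 18% in these data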;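 note: inhibitors lower polarization as less probe binds the enzyme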
LYPLA1 counter – LYPLA1 inhibitors, primary screen, counter-screen for PME1 inhibitor project, biochemical, fluorescence polarization, FP-Rh probe ABPP | Acyl-protein thioesterase 1 (Homo sapiens), O75608 | recombinant LYPLA1 | inhibition, % at 5.9 µM | actives 0.16% (n = 320,000) | AID 2174, 2009;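 active = inhibition above the mean of all tested compounds plus 3 SD, set per campaign, cut at about 14% in these data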;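 note: inhibitors block serine hydrolase probe labeling of LYPLA1 so polarization falls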
LYPLA2 counter – LYPLA2 inhibitors, primary screen, counter-screen for PME1 inhibitor project, biochemical, fluorescence polarization, FP-Rh probe ABPP; actives 0.38% (n = 320,000); inhibition, % at 5.9 µM; Acyl-protein thioesterase 2 (Homo sapiens), O95372; recombinant LYPLA2; AID 2177, 2009;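 active = inhibition above the screen-wide mean plus 3 SD, limit set per campaign, cut at about 26% in these data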
PAD4 inh – human PAD4 inhibitors, primary screen, biochemical, fluorescence polarization, 1536-well format. Protein-arginine deiminase type-4 (Homo sapiens), Q9UM07. recombinant PAD4, RCA probe fluorescence polarization. inhibition, % at 6.36 µM. actives 0.41% (n = 330,000);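 active = percent inhibition above a cutoff equal to the mean of all tested compounds plus 3 SD, cut at about 15% in these data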
Target sequence (Q9UM07 whole entry, looked up): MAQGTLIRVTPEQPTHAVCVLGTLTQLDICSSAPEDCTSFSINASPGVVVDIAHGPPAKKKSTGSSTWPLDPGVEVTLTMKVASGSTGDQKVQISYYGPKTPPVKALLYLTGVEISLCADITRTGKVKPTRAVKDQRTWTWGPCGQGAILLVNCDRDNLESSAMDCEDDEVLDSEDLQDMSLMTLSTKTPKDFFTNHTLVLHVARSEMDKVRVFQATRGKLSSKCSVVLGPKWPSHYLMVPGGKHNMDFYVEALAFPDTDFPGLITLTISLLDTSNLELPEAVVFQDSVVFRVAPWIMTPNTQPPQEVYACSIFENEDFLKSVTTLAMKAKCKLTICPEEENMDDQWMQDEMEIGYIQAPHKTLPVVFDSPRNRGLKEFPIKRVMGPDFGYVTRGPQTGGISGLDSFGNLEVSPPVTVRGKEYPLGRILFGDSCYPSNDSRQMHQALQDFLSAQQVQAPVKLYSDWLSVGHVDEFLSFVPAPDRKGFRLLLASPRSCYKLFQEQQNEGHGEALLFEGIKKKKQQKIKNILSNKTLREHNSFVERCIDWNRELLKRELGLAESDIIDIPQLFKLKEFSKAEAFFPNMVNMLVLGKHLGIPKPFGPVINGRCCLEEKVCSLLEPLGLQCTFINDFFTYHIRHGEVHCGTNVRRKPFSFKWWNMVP
GSTO1 inh – inhibitors of recombinant GSTO1, primary screen, counter-screen for RBBP9 inhibitor project, biochemical, fluorescence polarization. Glutathione S-transferase omega-1 (Homo sapiens), P78417. activity-based probe fluorescence polarization. inhibition, % at 5.96 µM. actives 1.1% (n = 300,000). AID 1974, 2009;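 active = inhibition above the campaign mean inhibition plus 3 SD, cut at about 35% in these data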
Hits are given with their value; - = inactive; . = no result given. Only some compounds are listed: those with a hit (about 1.8% of all), similar ones and a draw of the others.

SMILES	PME-1 primary	Fam108B counter	LYPLA1 counter	LYPLA2 counter	PAD4 inh	GSTO1 inh
O=C(CNC(=O)c1ccco1)OCN1C(=O)c2ccccc2C1=O	-	-	-	-	-	37
CC(C)(C)OC(=O)NC(CNCc1ccccc1)Cc1ccccc1 (configuration not stated)	-	-	-	-	-	-
CCc1nnc(NC(=O)CSc2sc3c(O)cc(=O)[nH]c3c2C#N)s1	-	-	-	-	-	48
CC(C)CCN1C(=O)c2cccc3c(N)ccc(c23)C1=O	-	-	-	-	24.0	-
COC(=O)CCC(=O)OC1(C)C(=O)C2=CN(c3ccc(OC)cc3)C(c3ccc(OC)cc3)=CC2=C(Br)C1=O (configuration not stated)	-	-	-	-	-	36
O=C(N/N=C/c1ccc(O)cc1)c1ccncc1	-	-	-	-	-	-
CS(=O)(=O)Cc1ccc(C(=O)N(CCc2ccccc2)Cc2ccccc2)cc1	-	-	-	-	-	-
O=C(N/N=C/c1c(Cl)[nH]c2ccccc12)c1ccc2c(c1)OCCO2	28.7	-	-	-	-	-
O=C(COc1cccc(NC(=O)c2cccc([N+](=O)[O-])c2)c1)c1ccc(F)cc1	-	-	-	-	-	-
COc1cc(OC)c(NC(=O)c2ccccc2F)cc1Cl	-	-	-	-	-	-
COc1ccccc1N1CCN(C(=O)c2cc3c(s2)CCC3)CC1	-	-	-	-	-	-
O=C(N/N=C/c1c(O)ccc2ccccc12)Nc1ccccc1	28.0	-	-	-	-	-
Cc1ccc(S(=O)(=O)N2CCOCC2)cc1NC(=O)COC(=O)c1cccnc1Cl	28.8	-	-	-	-	-
CCCCN(C)CCNC(=O)CCNC(=O)Cn1ccc2ccccc2c1=O	-	-	-	-	-	-
Cc1ccccc1/C=C1\SC(=S)N(/N=C/c2cc([N+](=O)[O-])ccc2O)C1=O	-	-	-	-	-	35
COc1ccc2[nH]c(=O)c(-c3noc(-c4ccccc4)n3)cc2c1	49	-	-	-	-	-
CC(C(=O)Nc1ccc([N+](=O)[O-])cc1)N1CCN(C/C=C/c2ccccc2)CC1 (configuration not stated)	-	-	-	31	-	-
Cc1cc(Br)ccc1N=C1NC(=O)CS1	60	-	-	-	-	-
Cc1[nH]n(-c2ccccc2)c(=O)c1C(c1ccccc1C(=O)O)c1c(C)[nH]n(-c2ccccc2)c1=O	-	-	-	-	-	-
CC1=NN(c2ccccc2)C(=O)/C1=C/C=C/c1ccccc1	-	-	-	-	-	-
COc1ccc(C2CC(c3ccc(OC)c(OC)c3)=NN2S(C)(=O)=O)cc1 (configuration not stated)	33	-	-	-	-	-
Cc1ccc(C)c(OCc2cc(C(=O)N(C)Cc3nccs3)no2)c1	-	-	-	-	-	-
CCn1c(NCc2ccccc2Cl)nc2ccccc21	-	-	-	-	-	36
O=Nc1c2ccc[nH]c-2c2ccc([N+](=O)[O-])cc12	-	-	-	-	-	-
CCn1nc(NC(=O)Cc2ccc(OC)cc2)c2cc3cccc(C)c3nc21	-	-	-	-	-	-
Cc1cc(C(=O)OCC(=O)c2ccc(Cl)c([N+](=O)[O-])c2)c2cccc(C)c2n1	-	-	-	-	-	37
CCn1c(SCC(=O)N(C)C)nc2cc(S(=O)(=O)N3CCOCC3)ccc21	-	-	-	-	-	-
O=C(Nc1cccc(C(F)(F)F)c1)c1cncs1	-	-	-	-	-	-
Cc1ccc(S(=O)(=O)N2CCCCC2)cc1NC(=O)COC(=O)c1ccc2c(c1)OCO2	40.3	-	-	-	-	-
